Results as given in PubChem BioAssay (Tox21).
Results filed as inconclusive are left out. A number with no mark means an inactive call. The source made the active and inactive calls. The call rests on the fitted dose curve; in most records, active means well fitted inhibition curve with a large enough effect in the repeat runs; inconclusive means weak or mixed curves; inactive means flat fitted curve, though single readings scatter.
On the % scale 0 is the no-effect control and ±100 the full control effect.

These compounds were tested against Luciferin 4-monooxygenase (Photinus pyralis) (UniProt P08659) (assay: qHTS assay to identify small molecule inhibitors of firefly luciferase (AID 1224835; further: nearly all actives have a fitted effect of over 25% in size)). Settings: purified P. pyralis luciferase, luminescence inhibition; series mostly up to 115 µM; activity change, negative = inhibition: at the top concentration.
Chain of Luciferin 4-monooxygenase (Photinus pyralis) (P08659 whole entry, looked up): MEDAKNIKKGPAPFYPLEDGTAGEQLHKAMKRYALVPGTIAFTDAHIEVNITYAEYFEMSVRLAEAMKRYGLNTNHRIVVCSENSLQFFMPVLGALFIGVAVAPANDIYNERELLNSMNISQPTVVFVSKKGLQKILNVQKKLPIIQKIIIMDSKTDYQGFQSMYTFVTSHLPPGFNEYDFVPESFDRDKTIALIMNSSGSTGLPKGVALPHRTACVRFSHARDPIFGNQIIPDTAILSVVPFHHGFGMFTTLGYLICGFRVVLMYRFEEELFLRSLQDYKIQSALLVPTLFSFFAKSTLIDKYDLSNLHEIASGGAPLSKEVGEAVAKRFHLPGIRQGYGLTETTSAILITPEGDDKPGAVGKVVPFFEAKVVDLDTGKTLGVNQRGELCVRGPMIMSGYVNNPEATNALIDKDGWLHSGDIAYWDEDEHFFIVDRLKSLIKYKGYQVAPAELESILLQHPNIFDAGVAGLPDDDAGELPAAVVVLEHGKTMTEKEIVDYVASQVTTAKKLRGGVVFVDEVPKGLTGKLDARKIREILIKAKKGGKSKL
Description: U.S. Tox21 Program National Center for Advancing Translational Sciences [NCATS] NIH Chemical Genomics Center [NCGC] U.S. Environmental Protection Agency [EPA] National Institutes of Environmental Health Sciences [NIEHS] National Toxicology Program [NTP] U.S. Food and Drug Administration [FDA] Tox21 Assay Overview: Firefly (Photinus pyralis) luciferase is one of the most commonly used transcriptional reporters. Firefly luciferase reporter-gene assays are generally considered one of the most sensitive assay types (Wood, 1995; Wood, 1998). However, it was initially observed, in 1991, by Thompson et al., that compounds that resemble the substrates of firefly luciferase (FLuc) can act as competitive inhibitors of the enzyme, and that these compounds, upon interaction with luciferase in the cell, can actually stabilize the protein and increase its half-life. Previous profiling work by other groups to determine the prevalence of compounds that affect FLuc enzymatic activity (PubChem AID 411) identified that ~3% of the MLSMR library (then at ~72K) inhibited FLuc. […] Thus the Tox21 10K library is profiled for activity against FLuc using a biochemical assay of purified FLuc and KM concentrations of FLuc substrates (D-luciferin and ATP).
These assay plates were then treated with 23nL of compound or DMSO using a Kalypsys pin tool, which allows for delivery of a 6-point interplate titration of each compound to the assay plate (quantitative HTS.) 1 uL of firefly luciferase mix (containing 50 mM Tris acetate, pH 7.6, 0.04 uM P. pyralis luciferase, 0.01% Tween, 0.05% BSA and dH2O) was then delivered by FRD to each well. Luciferase activity was then measured using a ViewLux CCD imager.
In the case of `CC1(C)COCN1`, the “activity change, negative = inhibition” value is reported as 0.506%. In the case of `CN(Cc1cc(Br)cc(Br)c1N)C1CCCCC1`, the “activity change, negative = inhibition” value is reported as -0.495% [at 52.9 µM]. `SCCCCCCCCS` was tested, and the “activity change, negative = inhibition” value was 4.06%. In the case of `CCCOc1sc(C(=O)N2CCC(c3cc(CN)ccc3F)CC2)c(C)c1Br`, the “activity change, negative = inhibition” value is reported as 1.46%. For `CN1CN(C)CN(C)C1`, the “activity change, negative = inhibition” value was 3.72%. In the case of `CCN(CC)CCOc1ccc(C(O)(Cc2ccc(Cl)cc2)c2ccc(C)cc2)cc1` (stereo not given), the “activity change, negative = inhibition” value is reported as 6.37% [at 52.9 µM]. With `CC(C)=CC1CC(C)CCO1` (stereo not given) the “activity change, negative = inhibition” value was -5.96%. For `Nc1ncnc2c1ncn2[C@@H]1O[C@H](COP(=O)(O)O)[C@@H](O)[C@H]1O`, the “activity change, negative = inhibition” value was 6.64% [at 52.9 µM]. For `C[Si](C)O[Si](C)C`, the “activity change, negative = inhibition” value was -0.562%. For `CCCC(O)C(O)CO` (stereo not given), the “activity change, negative = inhibition” value was -0.625%. With `CCCCCCOc1cc(C)c(O)c(C)c1C` the “activity change, negative = inhibition” value was 5.05%. With `CC(C(O)c1ccccc1)N(C)CCOC(c1ccccc1)c1ccccc1` (stereo not given) the “activity change, negative = inhibition” value was -1.28% [at 52.9 µM]. For `CCCC(=O)OCC(COC(=O)CCC)OC(=O)CCC`, the “activity change, negative = inhibition” value was 0.441%. For `CC(C)(C)c1cc(/C=C2\SC(=N)NC2=O)cc(C(C)(C)C)c1O`, the “activity change, negative = inhibition” value was -0.851%. In the case of `COC(=O)CC(C)CCC=C(C)C` (stereo not given), the “activity change, negative = inhibition” value is reported as -0.241%. In the case of `N#CSCSc1nc2ccccc2s1`, the Potency is reported as 35.6 µM (active). `CSc1ccc2c(c1)N(CCC1CCCCN1C)c1ccccc1S2` (stereo not given) was tested, and the Potency was “inactive”. In the case of `Oc1cc2ccccc2cc1O`, the “activity change, negative = inhibition” value is reported as -1.99%. For `C=CC(C)(CCC=C(C)C)OC(=O)/C=C/c1ccccc1` (stereo not given), the “activity change, negative = inhibition” value was -4.13%. In the case of `CCOCN(C(=O)CS(=O)(=O)O)c1c(C)cccc1CC`, the “activity change, negative = inhibition” value is reported as 0.553%. In the case of `COc1ccccc1C=O`, the “activity change, negative = inhibition” value is reported as -4.75%. In the case of `CN(C)CCN1CCOCC1`, the “activity change, negative = inhibition” value is reported as 1.2%. For `COc1ccccc1OCCNCC(O)COc1cccc2[nH]c3ccccc3c12` (stereo not given), the “activity change, negative = inhibition” value was 0.542% [at 52.9 µM]. `CCCC(C)CCC(C)=O` (stereo not given) was tested, and the “activity change, negative = inhibition” value was 6.9%. For `CCOC(=O)C1=C(C)NC(C)=C(C(=O)OCC)C1c1ccccc1/C=C/C(=O)OC(C)(C)C`, the “activity change, negative = inhibition” value was 5.56% [at 52.9 µM]. For `CCCCCCCCCCCCOC(=O)c1cc(O)c(O)c(O)c1`, the Potency was “inactive”. For `CCC(=O)CC(C)CC` (stereo not given), the activity change, negative = inhibition was 4.97% [at 0.435 µM]. `CC(C)(C)CC(C)(C)c1ccccc1O` was tested, and the “activity change, negative = inhibition” value was 0.286%. With `CCC(C)(C)c1cc(O)c(C(C)(C)CC)cc1O` the “activity change, negative = inhibition” value was -2.13%. In the case of `CCCCCCCCCCCCCCCC`, the “activity change, negative = inhibition” value is reported as -0.333%. For `CCCCCCCCCCCCCc1ccccc1`, the “activity change, negative = inhibition” value was 3.04% [at 52.9 µM]. `CCCCN(CCCC)CCC(O)c1cc2c(Cl)cc(Cl)cc2c2cc(C(F)(F)F)ccc12` (stereo not given) was tested, and the “activity change, negative = inhibition” value was 3.43% [at 52.9 µM]. In the case of `Clc1nc2ccccc2s1`, the “activity change, negative = inhibition” value is reported as -7.65%. `CC(C)(C)c1cc(CCC(=O)NCCCCCCNC(=O)CCc2cc(C(C)(C)C)c(O)c(C(C)(C)C)c2)cc(C(C)(C)C)c1O` was tested, and the “activity change, negative = inhibition” value was -1.04%. `C[n+]1c2cc(N)ccc2cc2ccc(N)cc21` (tested in a mixture with another compound) was tested, and the “activity change, negative = inhibition” value was 1.45% [at 52.9 µM]. With `O=C[C@H](O)[C@H](O)[C@H](O)CO` the “activity change, negative = inhibition” value was 1.51%. With `CCOC(=O)COc1ccc(C)cc1` the Potency was 63.3 µM (active). In the case of `CCOC(=O)CC(C)O` (stereo not given), the “activity change, negative = inhibition” value is reported as 0.907%. With `CCC(C)c1cc([N+](=O)[O-])cc([N+](=O)[O-])c1OC(=O)OC(C)C` (stereo not given) the “activity change, negative = inhibition” value was -1.05%. In the case of `CCCCCCCOC(=O)c1ccc(O)cc1`, the Potency is reported as 71 µM (active).
